A selection: hits, their analogues and other compounds. The true share with any hit is near 7.1%.
SW480 rerep: induces DNA re-replication in SW480 colon adenocarcinoma cells | SW480 DNA re-replication, Hoechst DNA content imaging, 48 h | Potency, µM (top dose mostly 46.1 µM), for inactives: top-dose re-replication activation, most hits filed as activators | hit rate 1.8% among 340,000 | AID 624297; also: % of control where 0% means no effect; nearly all actives have a fitted effect of over 55% in size
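Image-based DNA-content assay: after two days of treatment, nuclei were labelled with the DNA dye Hoechst and imaged, and hits were compounds raising the count of nuclei showing high fluorescence intensity.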
A-T KAP1 phos: potential ataxia-telangiectasia treatment | F2112 A-T fibroblasts, KAP-1 phosphorylation AlphaLISA; neocarzinostatin DNA damage 30 min before lysis | Potency, µM (highest dose often 57.5 µM), for the others: at the top dose activation, usual class: activators | hit rate 0.19% among 320,000 | AID 485349; also: % of control where 0% means no effect; nearly all actives have a fitted effect of over 45% in size
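ATM-like activity read as KAP-1 phosphorylation via AlphaLISA donor/acceptor antibody pairs after lysis and 6 hr at 25C. Cells were ATM-null patient fibroblasts (F2112, hTERT), dosed 60 min, then exposed to the DSB inducer NCS for 30 min.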
MCF10A rereplic: inducers of DNA re-replication in MCF 10A breast cells | MCF 10A DNA re-replication, Hoechst nuclear intensity, 48 h | Potency, µM (series often up to 46.1 µM), inactives show at the highest dose activity, positive = re-replication, most hits filed as activators | hit rate 2.9% among 350,000; also: % of control where 0% means no effect; nearly all actives have a fitted effect of over 50% in size
p53 reactivation: re-activators of mutant p53. AID 504706. Potency, µM (highest dose often 92.2 µM), inactives show top-dose activity change, positive = activation, actives largely listed as activators. hit rate 0.063% among 320,000. H1299 p53-A138V BP100-luciferase reporter, luminescence, 24 h; also: % of control where 0% means no effect; nearly all actives have a fitted effect of over 45% in size
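H1299 (p53-null), stable ts p53-A138V + BP100-Luc; 1000 cells/well, Opti-MEM/10% FBS; cpd 4 pt, 1:5; 24 h, 37 deg C, 5% CO2; detection reagent 10 min RT; luminescence.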
ELG1 genotox: inducers of genotoxicity in HEK293T ELG1-luciferase cells. HEK293T ELG1-luciferase reporter, luminescence, 16 h. Potency, µM (top dose mostly 46 µM), inactives show at the top dose activity change, positive = activation, actives largely listed as activators. hit rate 1.3% among 330,000; also: % of control where 0% means no effect; nearly all actives have a fitted effect of over 60% in size
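DMSO vehicle served as control against compound-treated ELG1-luciferase HEK293T cells; exposure lasted 16 hr at 37 °C and 5% CO2, followed by ONE-Glo luminescence detection after 30 min.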
ELG1 repair inh: blocks ELG1-dependent DNA repair in HEK293T cells. HEK293T ELG1-luciferase reporter, luminescence, 16 h; DNA damage induced by 5-fluorouridine. Potency, µM (titrated, usually from 46.1 µM), inactives show at the highest dose activity change, negative = inhibition, usual class: inhibitors. hit rate 2.3% among 330,000; also: % is scaled to controls: 0 for no effect and ±100 for the full control effect; nearly all actives have a fitted effect of over 55% in size
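HEK293T cells expressing luciferase-tagged ELG1 (2,000/well) received 5-Fluorouridine plus compound or DMSO for 16 hr at 37 °C. Luciferase was read by ONE-Glo luminescence after 30 min at room temperature.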
* marks the source's active call; other numbers are inactive results; ? = inconclusive; . = no result given; [ ] = dose if it differs, or a comment. Calls follow the shape of the dose curve; as a rule, active = well fitted curve in the direction sought with a large enough effect; inconclusive = small, poorly fitted or top-dose-only effect, or another doubt; inactive = no such curve, though single readings can be large; an effect the other way counts as inactive or inconclusive. Potency is read from the fitted curve at half-maximal effect.

SMILES	SW480 rerep	A-T KAP1 phos	MCF10A rereplic	p53 reactivation	ELG1 genotox	ELG1 repair inh
CC(C)c1ccccc1NC(=O)CN1C(=O)c2ccccc2C1=O	-7%	-3%	4%	12%	0%	-9%
CCOC(=O)c1cn2nc(N3CCCC3)ccc2n1	-3%	19%	-12%	-10%	?	?
CCn1c(SCC(=O)Nc2ccc(C(C)=O)cc2)nc2ccccc21	-11%	-4%	?	?	16µM*	?
COC(=O)CSc1nnc(NC(=O)c2ccc3c(c2)OCO3)s1	-3%	1%	1%	25%	15µM*	?
O=C(COc1ccc(Br)cc1)NNC(=O)c1ccc(-n2cncn2)c([N+](=O)[O-])c1	2%	-3%	1%	0%	1%	9%
CCCCc1c(C)c(C#N)c2[nH]c3ccccc3n2c1=O	-1%	-3%	18µM*	-8%	-12%	?
O=C(CCCOc1cccc(Br)c1)NCCOc1ccccc1	-2%	-1%	3%	3%	-11%	19%
CCc1nc(N2CCN(C(=O)c3ccco3)CC2)c2c3c(sc2n1)CCCC3	0%	7%	28%	-5%	-9%	?
CCc1nc2ccccc2c(C(=O)OCC(=O)C(C)(C)C)c1C	-1%	3%	18%	0%	-9%	?
COc1nc(-c2ccccc2)ccc1-c1noc(-c2ccccc2)n1	0%	8%	3%	?	18µM*	?
Clc1ccc2oc(-c3cccnc3NCc3ccccc3)nc2c1	?	4%	16µM*	-2%	0%	-10%
CC(=O)Nc1ccc(Nc2c3c4c(cccc4n(C)c2=O)C(=O)c2ccccc2-3)cc1	-3%	0%	12%	-3%	4%	?
COc1cc(-c2nc3ccc4ccccc4c3c3c2CCC3)cc(OC)c1OC	1%	6%	16%	-2%	2%	?
CC1CCN(c2ccc(NC(=O)C3CCCN3S(=O)(=O)c3ccc(F)cc3)cc2)CC1 (stereo unspecified)	-3%	3%	8%	8%	-1%	-7%
CC(C)CN1CCN(Cc2cc3ccccc3[nH]2)CC1CCO (stereo unspecified)	?	3%	?	1%	-2%	-7%
CCOC(=O)C1CCN(C(=O)c2cc3cc(Cl)ccc3[nH]2)CC1	-4%	7.9µM*	-3%	3%	0%	?
O=S(=O)(c1ccc(Cl)cc1)N1c2ccccc2Oc2nc3ccccc3nc21	18%	1%	15µM*	15%	1%	-20%
CCCCNC(=O)Cn1c(=O)c2c(ncn2CCC(C)C)n(Cc2ccccc2)c1=O	1%	-6%	-1%	-7%	3%	0%
CC(=O)NC12CC3CC(C1)CC(C(=O)Oc1ccc(N(C)S(=O)(=O)c4cc(C)ccc4C)cc1)(C3)C2	-60%	3%	-8%	-10%	-5%	-4%
COc1ccccc1-c1c(C#N)c(N)nc2c1CCc1ccccc1-2	21µM*	22µM*	?	-10%	?	6%
Fc1cccc(NCc2cn3ccccc3n2)c1	-9%	.	0%	.	2.3µM*	?
NS(=O)(=O)c1ccc(NC(=O)COC(=O)CN2C(=O)C3CC=CCC3C2=O)cc1 (stereo unspecified)	?	-1%	-1%	2%	-3%	-1%
CCCc1cc(=O)[nH]c(SCC(=O)NCC2COc3ccccc3O2)n1 (stereo unspecified)	-12%	11%	-1%	-2%	0%	?
O=C(CCNC(=O)c1ccccc1Cl)Nc1cccc(S(=O)(=O)N2CCOCC2)c1	6%	3%	-2%	3%	0%	27%
O=c1c2ccccc2nc(SCc2cccc(F)c2)n1C1CCCC1	11%	5%	18µM*	-34%	2%	4%
SMILES	SW480 rerep	A-T KAP1 phos	MCF10A rereplic	p53 reactivation	ELG1 genotox	ELG1 repair inh
CC(C)n1nccc1NC(=O)COC(=O)c1ccc(NC(N)=O)cc1	0%	0%	-1%	-4%	-1%	0%
O=C(N/N=C/c1c(O)ccc2ccccc12)Nc1ccccc1	134%	.	12%	.	.	.
Cc1ccc(NC(=O)c2ccc3c(c2)N(CC(=O)N2CCCCC2)C(=O)C(C)(C)O3)cc1	11%	3%	-182%[0.0737 µM]	-5%	-2%	13µM*
CCN(CC)c1ccc(-c2nn3c(-c4cccnc4)nnc3s2)cc1	21µM*	18%	5.2µM*	0%	-7%	-13%
Cc1cc(-c2nc3cc(F)ccc3s2)ccc1N	18µM*	.	10µM*	.	.	.
COCCN(C(=O)CCC(=O)Nc1ccccn1)C(C(=O)NCCC(C)C)c1ccc(F)cc1 (stereo unspecified)	-16%	-3%	6%	-3%	-1%	-2%
O=C(Nc1ccc(Br)cc1)Nc1cnccn1	10%	1%	12%	.	8%	?
COc1cc(/C=C(\C#N)c2nc3ccccc3[nH]2)cc(Br)c1OCc1ccc(F)cc1	?	-4%	8.2µM*	-23%	1%	?
CCOc1ccc(NS(=O)(=O)c2ccc(C(=O)N3CCN(c4ncccn4)CC3)cc2)cc1	12%	0%	-8%	-4%	-12%	7.3µM*
CCn1ccnc1CN1CCc2c([nH]c3ccccc23)C1CC(C)C (stereo unspecified)	-1%	1%	11%	-1%	-6%	23µM*
CCN(CC)c1ccc(NC(=O)c2ccco2)cc1	-5%	2%	1%	?	1.8µM*	?
COc1ccc(-n2nc3ccccc3n2)cc1	5%	6%	18%	4%	5%	-1%
CCCOc1c(OC)cccc1C1CC(=O)Nc2cc3c(cc21)OCCO3 (stereo unspecified)	?	-4%	5.8µM*	9%	2%	-15%
Oc1ccc(/C=N/Nc2nccnc2Cl)cc1	1%	17%	13%	?	12µM*	?
COc1ccc(CCn2c(C3CCCCC3)nc3c(c(=O)c4ccccc4n3C)c2=O)cc1	-22%	-3%	3.7µM*	-3%	-8%	16µM*
Cn1nc(-c2ccc(Cl)cc2)c2cc(C(=O)N3CCN(C(=O)c4ccco4)CC3)sc21	3%	-3%	-3%	-8%	-6%	8.2µM*
